The values that follow come from ChEMBL document CHEMBL3433997, “St. Jude Leishmania screening dataset” (2016).

Where “and” joins values, the source holds several entries; their conditions need not be identical. Equal entries are not always repeated.

Holding throughout (type): functional
For experiment [1], the target named is Solute carrier family 2, facilitated glucose transporter member 1 (Homo sapiens) (UniProt P11166). Nature of the experiment: ST_JUDE_LEISH: Cytotoxicity at 2uM final concentration against transgenic Leishmania Mexicana promastigotes LmGLUT1 that are glucose transport deficient and complemented with the human glucose transporter GLUT1. Activity is measured by DNA content using SYBR green in vitro.
Sequence of Solute carrier family 2, facilitated glucose transporter member 1 (Homo sapiens) (P11166 whole entry): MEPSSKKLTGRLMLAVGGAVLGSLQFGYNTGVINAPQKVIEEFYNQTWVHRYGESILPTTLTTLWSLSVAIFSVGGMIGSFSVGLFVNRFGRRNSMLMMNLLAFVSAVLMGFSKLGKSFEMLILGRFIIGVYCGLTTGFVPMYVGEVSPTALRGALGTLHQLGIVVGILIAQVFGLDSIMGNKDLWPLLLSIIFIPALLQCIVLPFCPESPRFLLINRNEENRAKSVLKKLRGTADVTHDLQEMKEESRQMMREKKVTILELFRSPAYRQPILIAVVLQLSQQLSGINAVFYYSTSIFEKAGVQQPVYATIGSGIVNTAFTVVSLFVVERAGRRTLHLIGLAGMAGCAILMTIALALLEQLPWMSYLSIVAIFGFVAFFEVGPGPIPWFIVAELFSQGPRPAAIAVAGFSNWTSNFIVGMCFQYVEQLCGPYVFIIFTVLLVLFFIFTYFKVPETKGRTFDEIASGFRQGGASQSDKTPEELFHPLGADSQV

In experiment [2] the target is Hexose transporter 1 (Plasmodium falciparum) (UniProt O97467). Put plainly: ST_JUDE_LEISH: Cytotoxicity at 2uM final concentration against transgenic Leishmania Mexicana promastigotes LmPfHT that are glucose transport deficient and complemented with the Plasmodium falciparum hexose transporter. Activity is measured by DNA content using SYBR green in vitro.
Experiment [3] addresses Glucose transporter (Leishmania mexicana) (UniProt O61059). Nature of the experiment: ST_JUDE_LEISH: Cytotoxicity at 2uM final concentration against transgenic Leishmania Mexicana promastigotes LmGT2 that are glucose transport deficient and complemented with the L. Mexicana glucose transporter 2. Activity is measured by DNA content using SYBR green in vitro.

Regarding `CC(=O)N(Cc1ccc(CC(C)NCCc2cccc(Cl)c2)cc1)Cc1ccc(CC(C)NCCc2cccc(Cl)c2)cc1` (stereo not given), the inhibition (usually the drop in the measured response relative to a control, in per cent) in experiment [1] came to 83.6%; in experiment [2], 72.7%; in experiment [3], 99.7%.

For the molecule `O=C(Cn1c(CCc2cccc(F)c2F)cc(=O)c2cccnc21)N(CCn1ccnc1)Cc1ccc(-c2ccc(C(F)(F)F)cc2)cc1`, the figures for the inhibition in experiment [1], in experiment [2] and in experiment [3] were -0.44%, 1.8% and -1.45%, respectively.

In the case of `CN(C)c1ccc(CN2CCCCC(NC(=O)c3cc(-c4ccccc4Cl)cs3)C2)cc1` (stereo not given), the inhibition in experiment [1] was 2.84%; in experiment [2], 2.86%; in experiment [3] it was 4.6%.

`CC(C)c1ccc(CN2CCC(NC(=O)c3ccc(-c4ccccc4F)s3)CC2)cc1`: the inhibition in experiment [1] was 0.51%; in experiment [2] it was 0.39%; in experiment [3] it was -1.39%.

Take `Cn1nc(-c2cccc(CNC3CCc4ccccc43)c2)c2cnc(NC3CCCC3)nc21` (stereo not given): the inhibition stood at 2.84% in experiment [1], 5.46% in experiment [2] and 3.3% in experiment [3].

`CN(C)c1ccc(-c2csc(C(=O)NCC3CCN(Cc4ccc(C(C)(C)C)cc4)C3)c2)cc1` (stereo not given): the inhibition was -1.07% in experiment [1], -1.85% in experiment [2] and -1.57% in experiment [3].

Take `c1ccc(CNCc2cccc(-c3cccc(-c4nc5ccccc5[nH]4)c3)c2)cc1`: the values for the inhibition in experiment [1], in experiment [2] and in experiment [3] were 4.44%, 5.52% and 3.48%, respectively.

For `N#Cc1cc(C(=O)Nc2ccccc2)c(N)nc1SCC(=O)Nc1ccc(Br)cc1`, the inhibition came out at 8.21% in experiment [1], 5.88% in experiment [2] and 4.96% in experiment [3].

As for `CN(Cc1ccccc1)C(=O)c1nn(CCCN2CCC(N3CCCC3)CC2)cc1-c1ccc(Cl)c(Cl)c1`, the values for the inhibition in experiment [1], in experiment [2] and in experiment [3] were 27.6%, 13.7% and 1.65%, respectively.

With `CN1CCC(NCc2ccc(-c3cccc(S(=O)(=O)NCc4ccccc4)c3)cc2)CC1`, the results for the inhibition in experiment [1], in experiment [2] and in experiment [3] were 2.23%, 3.01% and -1.01%, respectively.

On to `CC(=O)Nc1ccc(CN(C)C2CCN(c3cc(NC(=O)c4cccc(C)c4)ccn3)CC2)cc1`, for which the inhibition is 2.4% in experiment [1], 3.41% in experiment [2] and 2.5% in experiment [3].

On to `CCOC(=O)CNC(=O)N1CCN(C(=O)NCC(=O)OCC)CC1`, for which the inhibition in experiment [1] came out at 0.06%; in experiment [2], 0.22%; in experiment [3], 1.45%.

Take `O=C(CC1SC(N2N=C(c3cccs3)CC2c2ccccc2)=NC1=O)Nc1ccccc1F` (stereo not given): the inhibition in experiment [1] is 14.2%; in experiment [2] it was 11.5%; in experiment [3] it was 3.51%.

As to `CCNc1cc(C(=O)N[C@@H](Cc2ccccc2)[C@H](O)CNC23CCC(CC2)CC3)cc(N2CCCCS2(=O)=O)c1`, the inhibition in experiment [1] was determined as 0.73%; in experiment [2], 0.04%; in experiment [3], 0.09%.

For `CC(C)C[C@@H](/C=N/N1CCNC1=O)NC(=O)[C@H](CC(C)C)NC(=O)c1ccc(OCCN2CCOCC2)cc1`, the inhibition came to 0.84% in experiment [1], 6.5% in experiment [2] and 0.69% in experiment [3].

For the molecule `CCN(CC)CCN(Cc1ccc(-c2ccc(C(F)(F)F)cc2)cc1)C(=O)Cn1c(CCc2cc(F)ccc2F)nc(=O)c2ccccc21`, the inhibition was 1.25% in experiment [1], -1.65% in experiment [2] and 1.58% in experiment [3].

For the molecule `CCN(CC)C(=O)c1cnc(-c2ccccc2)nc1Oc1cccc(Cl)c1`, the inhibition is -0.46% in experiment [1], 2.57% in experiment [2] and 3% in experiment [3].

In the case of `O=C(NCC1CCN(CC2CCCCC2)C1)c1cc(-c2cccc(C(F)(F)F)c2)cs1` (stereo not given), the inhibition is -1.1% in experiment [1], -0.44% in experiment [2] and -2.1% in experiment [3].

On to `O=S(=O)(NCCN1CCCC1)c1ccc(-c2cccc(CNC3Cc4ccccc4C3)c2)cc1F`, for which the inhibition in experiment [1] was determined as 7.61%; in experiment [2] it was 2.53%; in experiment [3] it was 3.93%.

Consider `O=C(Nc1cccc(CN2CCN(C(=O)c3ccccc3)CC2)c1)c1cccs1`, for which the inhibition in experiment [1] stood at 4.55%; in experiment [2], 2.87%; in experiment [3] it was 3.92%.

For the molecule `COc1ccc(-c2nc(NC(=O)CS(=O)(=O)c3ccccc3)sc2C)cc1`, the values for the inhibition in experiment [1], in experiment [2] and in experiment [3] were 8.8%, 4.92% and 1.25%, respectively.

Consider `Clc1ccccc1CNc1noc(-c2sccc2Br)n1`, for which the inhibition stood at 0.33% in experiment [1], 2.84% in experiment [2] and 1.17% in experiment [3].

Regarding `NC1CCCN(Cc2cccc(-c3cccc(-c4nc5ccccc5[nH]4)c3)c2)C1` (stereo not given), the inhibition in experiment [1] was 8.27%; in experiment [2], 6.48%; in experiment [3], 5.75%.

Turning to `O=C(NCCc1ccccc1)N(Cc1cccc(-c2ccc(CNCc3ccc4c(c3)OCO4)cc2)c1)C1CCN(Cc2ccccc2)CC1`, the inhibition was determined as 1.17% in experiment [1], 2.76% in experiment [2] and 1.29% in experiment [3].

On to `CN(Cc1cccc(F)c1)C1CCN(c2cc(NC(=O)c3ccc(F)cc3)ccn2)C1` (stereo not given), for which the figures for the inhibition in experiment [1], in experiment [2] and in experiment [3] were 2.33%, -0.57% and 1.63%, respectively.

Regarding `C=C[C@H]1CN2CC[C@H]1C[C@H]2[C@H](O)c1ccnc2ccc(OC)cc12`, the inhibition in experiment [1] is 7.23% and -4.42% and 0.77%; in experiment [2], 6.11% and -3.17% and 2.26%; in experiment [3], -0.01% and 5.72% and -2.15%.

In the case of `Cc1cccc2nc(-c3ccc(-c4ccc(CNCc5cnn(-c6ccccc6)n5)cc4)cc3)[nH]c12`, the inhibition amounted to 1.08% in experiment [1], 1.39% in experiment [2] and 1.19% in experiment [3].

Regarding `COc1cccc2c(NN=Cc3cccc(F)c3)ccnc12`, the inhibition in experiment [1] amounted to 3.44%; in experiment [2], 2.06%; in experiment [3], 1.75%.

In the case of `O=C(Nc1c(F)cccc1F)c1cccc(-c2nn3ccccc3c2-c2ccnc(Nc3cccc(-c4cnco4)c3)n2)c1`, the inhibition in experiment [1] stood at 12.2%; in experiment [2] it was 4.66%; in experiment [3], 1.5%.

For `COc1c(C2CCN(CCCCNC(=O)c3ccc(-c4ccc(Cl)cc4)c(O)c3)CC2)ccc2c1CCCC2`, the inhibition in experiment [1] stood at 2.96%; in experiment [2], 2.6%; in experiment [3] it was 0.11%.

With `CN1CCN(CCCN(Cc2csc(-c3ccc(CNCc4ccccc4)cc3)n2)C(=O)Nc2ccc3ccccc3c2)CC1`, the inhibition in experiment [1] stood at 2.94%; in experiment [2], 4.46%; in experiment [3] it was 0.42%.

Regarding `COc1cc2nc(N3CCN(c4nc(N)c5cc(OC)c(OC)cc5n4)CC3)nc(N)c2cc1OC`, the inhibition in experiment [1] amounted to 5.24%; in experiment [2], 4.56%; in experiment [3] it was 4.05%.

With `CC(C)CNCc1ccc(-c2ccc(CN(C(=O)NCCc3ccccc3)C3CCN(Cc4ccccc4)CC3)cc2)cc1`, the inhibition in experiment [1] is 71.6%; in experiment [2] it was 53.7%; in experiment [3], 47.2%.

With `Cc1ccccc1C1CCN(C2CCC(NC(=O)/C=C/c3ccc(C(F)(F)F)cc3)CC2)CC1` (stereo not given), the figures for the inhibition in experiment [1], in experiment [2] and in experiment [3] were 0.43%, 1.57% and 1.85%, respectively.

In the case of `O=C(NC1CCN(c2ccnc3cc(Cl)ccc23)C1)c1ccc(F)cc1` (stereo not given), the inhibition in experiment [1] is 2.4%; in experiment [2] it was 2.61%; in experiment [3] it was 4.18%.
